# In the library only some 2.7% were active in any assay of this set; here they are far more common.
# SENP8 block-1 = blocks human SENP8 cleavage of Nedd8 substrate; Q96LD8; recombinant SENP8, Nedd8 substrate fluorescence; inhibition, % at 20 µM; hit rate 0.64% among 360,000; AID 602440; in the data active = inhibition mostly above about 40%, no sharp cut-off; inactive = mostly below about 27%
# SENP8 block-2 = SENP8 protease inhibition | AID 2540 | inhibition, % at 10 µM | purified SENP8, Z-RLRGG-aminoluciferin cleavage, luminescence | hit rate 1.2% among 330,000 | Q96LD8; in the data active = inhibition above about 50%
# SENP6 inh = blocks the human protease SENP6; Q9GZR1; Recombinant SENP6 catalytic domain, aminoluciferin luminescence; inhibition, % at 10 µM; hit rate 1.8% among 330,000;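 active = inhibition above about 50% at the single tested dose, limit read from the data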;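 note: plate controls were DMSO wells with enzyme for no effect and DMSO wells lacking enzyme for full effect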
# Target sequence (Q9GZR1 628-1112 limits assumed): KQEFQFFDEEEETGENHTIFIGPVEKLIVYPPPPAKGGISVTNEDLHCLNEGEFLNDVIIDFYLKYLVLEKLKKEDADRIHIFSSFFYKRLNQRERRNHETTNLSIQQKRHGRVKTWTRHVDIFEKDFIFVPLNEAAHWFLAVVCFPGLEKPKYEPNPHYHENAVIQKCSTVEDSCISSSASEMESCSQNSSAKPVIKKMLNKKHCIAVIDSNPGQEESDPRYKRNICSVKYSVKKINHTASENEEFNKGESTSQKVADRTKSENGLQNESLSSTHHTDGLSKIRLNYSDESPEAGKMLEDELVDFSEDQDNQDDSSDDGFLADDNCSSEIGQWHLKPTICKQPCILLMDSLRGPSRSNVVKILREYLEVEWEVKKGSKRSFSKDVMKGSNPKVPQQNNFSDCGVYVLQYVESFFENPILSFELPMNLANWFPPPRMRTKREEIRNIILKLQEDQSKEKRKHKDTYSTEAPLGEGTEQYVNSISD
# HSP90 inh = inhibitors of HSP90 luciferase refolding in rabbit reticulocyte lysate. luciferase refolding luminescence, 3 h. inhibition, % at 5.6 µM. hit rate 0.91% among 290,000;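 active = inhibition above the screen-wide mean plus 3 SD, computed separately per campaign, cut at about 16% in these data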;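 note: 0% = DMSO wells and 100% = 60 µM geldanamycin wells; inhibitors lower the luminescence because luciferase stays unfolded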
# SENP7 inh = inhibitors of human SENP7 protease; hit rate 1.5% among 330,000; recombinant SENP7, Z-RLRGG-aminoluciferin luminescence, 40 min; inhibition, % at 5 µM; Q9BQF6;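 active = inhibition above about 50% at the single test dose, limit read from the data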;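 note: plate controls were DMSO with enzyme for no effect and no enzyme buffer wells for full effect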
# HSP90 confirm = HSP90 inhibition, confirmation assay; shares compounds with HSP90 inh; rabbit reticulocyte lysate, luciferase refolding luminescence, 3 h; inhibition, % at 5.9 µM; hit rate 64% among 2,300; in the data active = inhibition above about 18%;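 note: 0% = vehicle wells and 100% = reference inhibitor wells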
# FLuc counter = firefly luciferase inhibition, HSP90 counter-screen. purified native firefly luciferase, luminescence. shares compounds with HSP90 inh. hit rate 48% among 2,300. inhibition, % at 5.9 µM;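 active = inhibition above the mean inhibition of all tested sample wells plus 3 SD, cut at about 10% in these data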;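 note: 0% = DMSO with luciferase and 100% = wells lacking luciferase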
# An asterisk follows results filed as active; i = inactive; nt = not tested or not shown.
SMILES,SENP8 block-1,SENP8 block-2,SENP6 inh,HSP90 inh,SENP7 inh,others
COc1ccc(C2SCC(=O)Nc3c2c(C)nn3C2CCOC(C)(C)C2)cc1 (stereo not given),-3,-2,-1,20*,1,HSP90 confirm=0;FLuc counter=-1
CCN(CCO)c1ccc(N=Cc2c(O)n(C)c(=S)[nH]c2=O)cc1,55*,8,40,2,54*,
CCOC(=O)[C@]12Cc3cc(OC)ccc3[C@H]1N(C)C(=O)c1ccccc12,13,nt,nt,nt,nt,
CCc1ccc(N2C(=O)NC(=O)/C(=C\c3cccn3CCOc3ccc(C(C)C)cc3)C2=O)cc1,-16,-7,-9,31*,-3,
c1cncc(C2Nc3cccc4cccc(c34)N2)c1,52*,14,35,12,3,
CN1CCc2cc3c(c4c2C1Cc1ccccc1-4)OCO3 (stereo not given),-293,64*,70*,15,50*,
O=C(O)CC1OCC=C2CN3CCC45C6=CC(=O)C(=O)C([N+](=O)[O-])=C6NC4C1C2CC35 (stereo not given),112*,nt,nt,35*,nt,HSP90 confirm=72*;FLuc counter=-2
CNc1ccc2nc3ccccc3[n+](C)c2c1,72*,47,66*,4,30,
CC(C)(C)c1cc(C=C(C#N)C#N)cc(C(C)(C)C)c1O,40*,11,1,nt,5,
O=c1[nH]c(=S)n(C2CC2)c(O)c1/C=N/Nc1ccccc1,12,1,30,1,1,
Cc1cc(C=C2C(=O)N(C)C(=S)N(C)C2=O)c(C)n1C1CCCCC1,41*,-3,4,4,-2,
CCCCn1c(NS(=O)(=O)c2ccccc2)c(C(=O)OCC)c2nc3ccccc3nc21,-354,nt,nt,18*,nt,HSP90 confirm=-2;FLuc counter=-4
Cc1ccc(O)c(CN2CCC3CCC(C3)C2)c1 (stereo not given),6,nt,nt,nt,nt,
CC1(C)C(C(=O)NCc2ccco2)C1(C)C,16,5,-13,6,3,
Cc1ccccc1C(=O)N1Cc2ccccc2-n2nncc2C1,-4,nt,nt,nt,nt,
O=c1[nH]c2c(c(=O)n1C1CCCCC1)CCC2,0,-6,-11,28*,2,HSP90 confirm=-4;FLuc counter=-11
CCCC(=O)NC(Oc1ccc(C(C)=O)cc1)C(Cl)(Cl)Cl (stereo not given),7,-7,-1,4,-6,
COC(=O)C[C@]1(C(=O)OC)CN(C#N)N(c2ccc(Cl)cc2)C12c1ccccc1-c1ccccc12,20,-2,-15,32*,2,HSP90 confirm=59*;FLuc counter=1
c1ccc(CN2Cc3ccccc3-n3nncc3C2)cc1,23,nt,nt,nt,nt,
O=C(O)Cn1cc(C(=O)c2ccccc2F)c2ccccc21,12,5,16,-5,-4,
C[C@]12CCC3C(CC[C@H]4C[C@@H](O)CC[C@]34C)C1CC[C@@H]2N (stereo not given in full),4,6,-5,nt,9,
O=S(=O)(c1cc(Cl)cc(Cl)c1)N1Cc2cc(-c3cccc(F)c3)ccc2-n2nncc2C1,12,nt,nt,nt,nt,
COC(=O)[C@@H]1[C@@H](C(=O)OC)C2(c3ccccc3-c3ccccc32)N(c2ccc(Cl)cc2)N1C#N,0,-1,-15,10,6,
O=c1[nH]c(O)c(N=Nc2ccc3c(c2)OCCO3)c(=O)[nH]1,-25,-14,19,73*,1,HSP90 confirm=71*;FLuc counter=70*
O=C1NC(=O)C(=Cc2cccc(OCCOc3ccccc3)c2)C(=O)N1,14,5,6,3,-1,
SMILES,SENP8 block-1,SENP8 block-2,SENP6 inh,HSP90 inh,SENP7 inh,others
O=C(CN1CC=C(c2ccccc2)CC1)NC(=O)NCc1ccco1,-109,0,13,-1,8,
C/C(CC(c1ccccc1)c1c(O)c2ccccc2oc1=O)=N\Nc1ccc([N+](=O)[O-])cc1[N+](=O)[O-] (stereo not given),-3,-4,95*,1,-6,
CCn1c(C)c(C(=O)O)c2cc(OC)ccc21,9,-9,-1,1,-1,
COCCCn1c(N)c(C(=O)Nc2ccccc2)c2nc3ccccc3nc21,-430,8,22,1,1,
CCOC(=O)c1ccc(NC(=O)C2C3C=CC(O3)C2C(=O)O)cc1 (stereo not given),nt,-17,-11,35*,-6,HSP90 confirm=-8;FLuc counter=-15
CN1CCN(C(=O)COc2ccc(-c3nc4ccccc4s3)cc2)CC1,-169,-1,3,48*,-9,HSP90 confirm=72*;FLuc counter=69*
CN1CCN(c2ccc([N+](=O)[O-])c3no[n+]([O-])c23)CC1,69*,nt,nt,5,nt,
COc1cc(C2c3cc4c(cc3CC3COC(=O)C32)OCO4)cc(OC)c1OC (stereo not given),8,-1,12,nt,8,
O=C1NC(=O)C2C1C1(Cl)C(Cl)=C(Cl)C2(Cl)C1(Cl)Cl (stereo not given),10,nt,nt,nt,nt,
COc1ccc2c3c([nH]c2c1)C(C)NCC3 (stereo not given),-190,-9,-20,1,10,
CSc1nc(N)c(N=Nc2ccc([As](=O)(O)O)cc2)c(=O)[nH]1,9,-2,-1,21*,8,HSP90 confirm=22*;FLuc counter=-15
Cc1ccc(-n2c(/C=C/c3ccccn3)nc3ccccc3c2=O)cc1,4,-3,-9,0,-6,
O=C(NCC(c1cccnc1)N1CCOCC1)Oc1ccccc1 (stereo not given),4,-3,1,-2,4,
BrCC1C[n+]2c(SCc3ccccc3)nc3sc4c(c3c2O1)CCCC4 (stereo not given),3,-2,-17,1,-3,
COc1cccc(CN2CCN(C(=O)Cc3ccccc3OC)CC2)c1,12,-16,1,-2,7,
O=[N+]([O-])c1ccc(N(CCO)CCO)c2c1no[n+]2[O-],51*,nt,nt,nt,nt,
O=C1CC=C2C3CC4N(CCC45c4cc(O)c(O)cc4N1C25)CC3=CCBr (stereo not given),59*,nt,nt,nt,nt,
c1ccc(CN2CCN(Cc3ccc4ccccc4c3)CC2)cc1,6,2,13,17*,7,
CC[C@@H](CO)NC(=O)[C@@H]1C=C2c3cccc4[nH]cc(c34)C[C@H]2N(C)C1,-379,nt,nt,nt,nt,
Nc1c(C(=O)NCC2CCCO2)c2nc3ccccc3nc2n1Cc1ccco1 (stereo not given),-468,-6,5,1,-2,
CN1CCN(c2c(F)cc([N+](=O)[O-])c(N)c2Br)CC1,25,-3,-8,-2,-4,
O=c1c2ccccc2nc(/C=C/c2ccc(F)cc2)n1-c1ccccn1,nt,11,8,26*,2,HSP90 confirm=-9;FLuc counter=-11
COc1ccc(OCCOc2cccc(C=C3C(=O)NC(=O)NC3=O)c2)cc1,nt,-14,-5,25*,-3,HSP90 confirm=45*;FLuc counter=30*
COc1ccc(N/N=C/c2c(O)n(-c3ccc(C)c(C)c3)c(=O)[nH]c2=O)cc1,11,-1,1,19*,4,HSP90 confirm=29*;FLuc counter=-6

# Screens: PubChem BioAssay, several laboratories
